Data taken from PubChem BioAssay AID624123 (The Scripps Research Institute Molecular Screening Center, 2012).
Unmarked numbers belong to inactive results. The rule behind the calls is not given here.

Assay: quenching of GFP signal – biochemical, fluorescence, dose response, round 1, artefact control for Rin1-Abl interaction inhibitor project, late-stage follow-up (AID 624123)
Settings: GFP fluorescence interference/quenching counterscreen

**Q.** Which IC50 does the source give for CN(C(=O)c1ccc(NC(=O)Cc2ccc(NC(=O)C3CCN(C(=O)c4ccc(F)cc4)CC3)cc2)cc1)C1CC1 here?
**A.** The IC50 was greater than 67.5 µM.

**Q.** For CN(C(=O)c1ccc(NC(=O)Cc2ccc(NC(=O)C3CCN(C(=O)c4cccc(F)c4)CC3)cc2)cc1)C1CC1, which IC50 is on record?
**A.** Its IC50 is greater than 67.5 µM.

**Q.** For CN(C(=O)c1ccc(NC(=O)Cc2ccc(NC(=O)C3CCN(C(=O)c4ccccc4)CC3)cc2)cc1)C1CC1, which IC50 is on record?
**A.** The IC50 was greater than 67.5 µM.

**Q.** With COc1ccc(C(=O)N2CCC(C(=O)Nc3ccc(CC(=O)Nc4ccc(C(=O)N(C)C5CC5)cc4)cc3)CC2)cc1 as the compound, how does the IC50 read?
**A.** Its IC50 is greater than 67.5 µM.
